Tau fluor cs = Counterscreen qHTS for Inhibitors of Tau Fibril Formation, Fluorescence Polarization | tau K18 P301L Alexa594 fluorescence, heparin fibrillization | Potency, µM (series often up to 57.7 µM), for the others: at the top dose activity change, negative = decrease | 0.93% of 280,000 active; note: nearly all actives have a fitted effect of over 55% in size
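Human tau K18 P301L (15 uM unlabeled, 0.24 uM Alexa 594-labeled) in 100 mM sodium acetate pH 7 with 20 uM heparin, 6 hr at 37 C. ThT 30 uM added, 1 hr ambient; Alexa 594 FP and total fluorescence read at 555/632 nm.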
Tau fibril FP = qHTS for Inhibitors of Tau Fibril Formation, Fluorescence Polarization; Potency, µM (top dose mostly 57.7 µM), inactives show at the top dose activity, negative = inhibition, actives largely listed as inhibitors; AID 1468, 2008; K18 P301L tau heparin fibrillization, Alexa594 FP, 6 h; 0.39% of 280,000 active; note: nearly all actives have a fitted effect of over 55% in size
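Human tau K18 […] P301L fragment, 15 uM unlabeled plus 0.24 uM Alexa 594-labeled tau (final), with compound and 20 uM heparin in 100 mM sodium acetate pH 7; 6 hr at 37 C, then Alexa 594 FP read.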
NPSR antag = qHTS Assay for Antagonists of the Neuropeptide S Receptor: cAMP Signal Transduction. CHO-NPSR cells, cAMP TR-FRET, antagonist mode. Q6W5P4. AID 1461, 2008. Potency, µM (top dose mostly 38.3 µM), for inactives: at the top dose activity change, negative = inhibition, actives largely listed as inhibitors. 1% of 220,000 active; note: nearly all actives have a fitted effect of over 50% in size
Target sequence (Q6W5P4 whole entry, looked up): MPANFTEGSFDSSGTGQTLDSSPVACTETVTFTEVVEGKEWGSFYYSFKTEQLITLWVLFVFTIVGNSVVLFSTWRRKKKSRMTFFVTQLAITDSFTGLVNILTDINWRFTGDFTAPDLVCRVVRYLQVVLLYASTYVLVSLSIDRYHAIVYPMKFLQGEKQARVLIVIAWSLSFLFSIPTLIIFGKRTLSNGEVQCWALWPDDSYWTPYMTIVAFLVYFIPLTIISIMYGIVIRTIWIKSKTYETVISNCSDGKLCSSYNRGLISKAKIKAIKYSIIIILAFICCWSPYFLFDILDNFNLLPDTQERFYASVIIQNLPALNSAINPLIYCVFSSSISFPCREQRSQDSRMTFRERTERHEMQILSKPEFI
ALDH1A1 inh = qHTS Assay for Inhibitors of Aldehyde Dehydrogenase 1 (ALDH1A1); 7.3% of 220,000 active; Purified ALDH1A1, NADH fluorescence, propionaldehyde substrate; Potency, µM (series often up to 75.3 µM), for the others: top-dose activity, negative = inhibition, most hits filed as inhibitors; Aldehyde dehydrogenase 1A1 (Homo sapiens), P00352; AID 1030, 2008; active = well fitted inhibition curve with a large enough effect, not every such curve was filed as active; inconclusive = small, poorly fitted or top-dose-only effect, or another doubt; inactive = no such curve, though single readings can be large or run the other way;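 note: plate controls were no enzyme wells and a reference inhibitor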
Tau fibril ThT = qHTS for Inhibitors of Tau Fibril Formation, Thioflavin T Binding | recombinant tau K18 P301L (four-repeat tau fragment), heparin-induced fibrillization, ThT fluorescence | 2.1% of 270,000 active | Potency, µM (top dose mostly 57.4 µM), without a hit: top-dose activity, negative = inhibition, most hits filed as inhibitors | AID 1460, 2008 | Microtubule-associated protein tau (Homo sapiens), P10636; note: nearly all actives have a fitted effect of over 55% in size
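Heparin-induced fibrillization of the P301L-mutant K18 repeat-domain fragment of human tau was followed by ThT binding in quantitative high-throughput format.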
HPGD inh = qHTS Assay for Inhibitors of HPGD (15-Hydroxyprostaglandin Dehydrogenase) | Potency, µM, without a hit: at the top dose activity change, negative = inhibition, actives largely listed as inhibitors | AID 894, 2007 | 15-hydroxyprostaglandin dehydrogenase [NAD(+)] (Homo sapiens), P15428 | 4.3% of 150,000 active | purified HPGD, NADH fluorescence kinetic, PGE2 substrate; active = well fitted inhibition curve with a large enough effect, not every such curve was filed as active; inconclusive = small, poorly fitted or top-dose-only effect, or another doubt; inactive = no such curve, though single readings can be large or run the other way
Target sequence (P15428 whole entry, looked up): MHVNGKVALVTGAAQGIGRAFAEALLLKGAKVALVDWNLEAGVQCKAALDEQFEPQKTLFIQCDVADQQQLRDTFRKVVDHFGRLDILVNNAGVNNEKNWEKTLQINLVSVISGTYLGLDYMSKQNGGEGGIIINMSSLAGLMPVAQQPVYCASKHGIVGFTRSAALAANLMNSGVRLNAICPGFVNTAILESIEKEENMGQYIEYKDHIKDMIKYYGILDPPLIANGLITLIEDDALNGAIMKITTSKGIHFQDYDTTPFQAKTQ
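NADH formation kinetics: reaction with 30 uM PGE2 and 1 mM NAD+ (final), 20 nM enzyme, Tris-HCl pH 8 with Tween 20, after 15 min compound preincubation at room temperature. Fluorescence change, last versus first of five reads.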
* marks the source's active call; other numbers are inactive results; [ ] = dose if it differs, or a comment. A selection: hits, their analogues and other compounds. The true share with any hit is near 9.5%. Unless noted, calls come from the whole dose curve; as a rule, active = well fitted curve in the direction sought with a large enough effect; inconclusive = small, poorly fitted or top-dose-only effect, or another doubt; inactive = no such curve, though single readings can be large; an effect the other way counts as inactive or inconclusive. Unless noted, % is set by controls: 0 for no effect and ±100 for the full control effect; potency is the fitted concentration of half-maximal effect.

Results for Cc1cc(C)n2nc(SCCCC(=O)c3ccccc3)nc2n1 ?
Tau fluor cs: 2.7%; Tau fibril FP: 3.9%; NPSR antag: -1.7%; ALDH1A1 inh: 2.5%; Tau fibril ThT: 0.5%

How did CCOC(=O)c1ccc(N2C(=O)CC(N(C)CCc3ccc(OC)c(OC)c3)C2=O)cc1 (stereo unspecified) do in these assays?
Tau fluor cs: -12.0%; Tau fibril FP: -2.1%; NPSR antag: -13.0%[46.1 µM]; ALDH1A1 inh: 10µM*; Tau fibril ThT: inconclusive; HPGD inh: -2.5%

What do the screens show for `CCCc1cc(C(=O)Nc2ccccc2SC)no1`?
Tau fluor cs: 1.5%; Tau fibril FP: 8.5%; NPSR antag: -13.9%[46.1 µM]; ALDH1A1 inh: inconclusive; Tau fibril ThT: 13.4%; HPGD inh: 22.4µM*

What do the screens show for `Cc1cc2c3c(c1)C(C)(c1ccccc1)CC(C)(C)N3C(=O)C21C(C#N)=C(N)OC2=C1C(=O)CC(C)(C)C2` (stereo unspecified)?
Tau fluor cs: -12.0%; Tau fibril FP: 12.7%; NPSR antag: 10µM*; ALDH1A1 inh: -10.1%; Tau fibril ThT: -19.4%; HPGD inh: -18.1%

Results for Cn1c(C(=O)OCC(=O)NCc2cccs2)cc2sccc21 ?
Tau fluor cs: 4.6%; Tau fibril FP: 3.4%; NPSR antag: 17.7%[46.1 µM]; ALDH1A1 inh: -6.5%; Tau fibril ThT: 7.4%; HPGD inh: -20.6%

How did NC(=S)Nc1cc(Cl)cc(Cl)c1 do in these assays?
Tau fluor cs: -5.8%; Tau fibril FP: -2.4%; NPSR antag: 1.5%; Tau fibril ThT: 4.2%

Results for C=C(C)Cn1c(SCC(=O)Nc2cccc(C)c2)nc2sc3c(c2c1=O)CCCC3 ?
Tau fluor cs: -15.9%; Tau fibril FP: inconclusive; Tau fibril ThT: -14.7%

What do the screens show for `COC(=O)N/N=C/c1ccc(-c2cc(Cl)ccc2Cl)o1`?
Tau fluor cs: -15.0%; Tau fibril FP: -13.3%; NPSR antag: -10.8%[46.1 µM]; ALDH1A1 inh: -3.1%; Tau fibril ThT: -9.2%; HPGD inh: -12.6%

Results for Cc1cc(C)nc(N(C#N)Cc2cccc(Cl)c2)n1 ?
Tau fluor cs: -1.8%; Tau fibril FP: 10.5%; NPSR antag: -31.0%; ALDH1A1 inh: -14.4%; Tau fibril ThT: -1.2%

How did CCOc1ccccc1-n1c(SCC(=O)NC)nnc1-c1ccco1 do in these assays?
Tau fluor cs: 1.8%; Tau fibril FP: 10.1%; NPSR antag: -2.3%[46.1 µM]; ALDH1A1 inh: 6.6%; Tau fibril ThT: 1.1%; HPGD inh: -5.0%

How did COC(=O)[C@@H]1C[C@@]2(O)[C@H](O)[C@H](O)[C@H](O)C[C@H]2N1Cc1ccc(N2CCOCC2)cc1 do in these assays?
Tau fluor cs: 7.2%; Tau fibril FP: 3.6%; ALDH1A1 inh: inconclusive; Tau fibril ThT: 12.4%; HPGD inh: -21.4%

What do the screens show for `COc1ccc(NC(=O)CNS(=O)(=O)c2cccc3nonc23)c(OC)c1`?
Tau fluor cs: -7.7%; Tau fibril FP: 4.8%; NPSR antag: -7.7%[46.1 µM]; ALDH1A1 inh: 12.6µM*; Tau fibril ThT: -12.4%; HPGD inh: inconclusive

What do the screens show for `COC(=O)C(C)n1nnc2sc(-c3ccccc3)cc2c1=O` (stereo unspecified)?
Tau fluor cs: -19.0%; Tau fibril FP: 5.3%; NPSR antag: 7.8%; ALDH1A1 inh: inconclusive; Tau fibril ThT: inconclusive

What do the screens show for `COc1ccc(/C(N)=N/OC(=O)c2cccc([N+](=O)[O-])c2)cc1`?
Tau fluor cs: -21.9%; Tau fibril FP: inconclusive; NPSR antag: -11.2%[46.1 µM]; ALDH1A1 inh: -1.8%; Tau fibril ThT: -29.2%; HPGD inh: -6.0%

What do the screens show for `COc1ccc(-n2c(CN3CCC(C(N)=O)CC3)nc3ccc([N+](=O)[O-])cc3c2=O)c(OC)c1`?
Tau fluor cs: -10.1%; Tau fibril FP: -0.2%; NPSR antag: -20.9%; ALDH1A1 inh: 9.46µM*; Tau fibril ThT: inconclusive

How did COc1ccccc1NC(=O)CN1CCN(Cc2ccccc2)CC1 do in these assays?
Tau fluor cs: -10.7%; Tau fibril FP: 2.7%; NPSR antag: 0.1%[46.1 µM]; ALDH1A1 inh: 10µM*; Tau fibril ThT: -14.5%; HPGD inh: 1.8%

Results for S=C(NNc1ccc2ccccc2c1)NC1CCCCC1 ?
Tau fluor cs: inconclusive; Tau fibril FP: inconclusive; NPSR antag: -37.4%; ALDH1A1 inh: -6.5%; Tau fibril ThT: 25.1µM*; HPGD inh: -6.8%

What do the screens show for `O=c1cc(-c2ccco2)nc(-c2cccs2)o1`?
Tau fluor cs: 6.5%; Tau fibril FP: -13.0%; NPSR antag: -6.4%[46.1 µM]; ALDH1A1 inh: 14.1µM*; Tau fibril ThT: 11.5%; HPGD inh: -17.9%

What do the screens show for `O=C(N/N=C/c1cccs1)c1cc(-c2cccc3ccccc23)n[nH]1`?
Tau fluor cs: inconclusive; Tau fibril FP: inconclusive; NPSR antag: -25.6%; ALDH1A1 inh: -0.8%; Tau fibril ThT: inconclusive; HPGD inh: 25.1µM*

How did CC(=O)Nc1ccc(S(=O)(=O)Nc2nc3ccccc3nc2Nc2ccccc2)cc1 do in these assays?
Tau fluor cs: inconclusive; Tau fibril FP: 8.8%; NPSR antag: -30.4%; ALDH1A1 inh: -10.3%; Tau fibril ThT: inconclusive; HPGD inh: -18.2%

Results for O=C(Nc1nccs1)C1(S(=O)(=O)c2ccc(Cl)cc2)CC1 ?
Tau fluor cs: -23.9%; Tau fibril FP: -1.0%; NPSR antag: -8.1%[46.1 µM]; ALDH1A1 inh: 11.2µM*; Tau fibril ThT: inconclusive

What do the screens show for `Cc1ccc2c(CN3CCN(C(=O)c4ccc(Br)cc4)CC3)cc(=O)oc2c1`?
Tau fluor cs: 4.3%; Tau fibril FP: 5.3%; Tau fibril ThT: -0.2%

What do the screens show for `CCSC(C)CC1C/C(=N/O)c2c(CC)noc2C1` (stereo unspecified)?
Tau fluor cs: -13.5%; Tau fibril FP: -3.2%; NPSR antag: -5.6%[46.1 µM]; ALDH1A1 inh: -12.1%; Tau fibril ThT: -14.7%; HPGD inh: inconclusive

Results for CCN(CC)S(=O)(=O)c1ccc(N2CCOCC2)c(NC(=O)c2cc(-c3ccccn3)nc3ccccc23)c1 ?
Tau fluor cs: -28.6%; Tau fibril FP: 1.3%; NPSR antag: -4.9%; ALDH1A1 inh: 3.55µM*; Tau fibril ThT: 4.5%

Screening results (PubChem BioAssay)
